For 20 compounds, growth inhibition results are on record in PubChem BioAssay (NCI).

Structures are written as SMILES. About 79,000 compounds went through this panel and 15% of them were active in at least one assay; those are over-represented in the sample as a whole. Values without a mark were called inactive. Activity calls are given as the source filed them. Cut-off read from the data, not from the text of the source: active = growth inhibition above about 70%; inactive = the rest.

Assay [1] in a line: NCI Yeast Anticancer Drug Screen. Data for the rad50 strain (AID 155).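 Note: 0% = growth of vehicle-only cultures of the same strain.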 The note with it: S. cerevisiae rad50 strain growth inhibition; at 50.0 µM; stronger effect = higher value. Put shortly:
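Relative growth inhibition (compound vs vehicle) was measured in yeast with a defined repair-gene alteration.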

Assay [2] in a line: NCI Yeast Anticancer Drug Screen. Data for the mec2-1 strain (AID 157). The note with it: S. cerevisiae mec2-1 strain, at 50.0 µM, stronger effect = higher value. Put shortly:
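Compounds were applied to mec2-1 yeast cells. Their growth was then compared with that of vehicle-treated cultures to give growth inhibition.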

The nature of assay [3]: NCI Yeast Anticancer Drug Screen. Data for the sgs1 mgt1 strain (AID 161).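 Note: 0% = growth of cultures given vehicle only.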 The note with it: S. cerevisiae sgs1 mgt1 strain, at 50.0 µM, stronger effect = higher value. Put shortly:
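Compounds are added to genetically altered yeast, and growth is compared with cultures given vehicle alone to give percent inhibition.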

Assay [4] is described as follows: NCI Yeast Anticancer Drug Screen. Data for the cln2 rad14 strain (AID 165).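 Note: 0% = growth equal to vehicle treated cultures.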 To be noted: S. cerevisiae cln2 rad14 strain, at 50.0 µM, stronger effect = higher value. In outline: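 Strain: cln2 rad14 yeast, altered in cell cycle control and DNA damage repair. Read-out: growth inhibition vs vehicle.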
Assay [5] in a line: NCI Yeast Anticancer Drug Screen. Data for the bub3 strain (AID 167). To be noted: S. cerevisiae bub3 mutant strain, at 50.0 µM, stronger effect = higher value. Put shortly: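 Screening used yeast with an engineered genetic alteration affecting cell cycle control. Compound-exposed cultures were compared with vehicle cultures, and reduced growth was taken as inhibition.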
A short description of assay [6]: NCI Yeast Anticancer Drug Screen. Data for the mlh1 rad18 strain (AID 175). The note with it: S. cerevisiae mlh1 rad18 strain growth inhibition; at 50.0 µM; stronger effect = higher value. In outline:
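A repair-deficient yeast strain is exposed to test compound, and growth is scored relative to vehicle-treated controls.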

Regarding `C=C(CC(=O)O)C(=O)O`, the growth inhibition in assay [1] was -2.25%; in assay [2] it was 2.8%; in assay [3] it was -3.85%; in assay [4], 6.2%; in assay [5] it was 6.05%; in assay [6], 4.9%.

`N#CCC(=O)[O][Sn]([c]1ccccc1)([c]1ccccc1)[c]1ccccc1`: the growth inhibition in assay [1] is 98% (active); in assay [2] it was 98.3% (active); in assay [3] it was 98.8% (active); in assay [4], 97.8% (active); in assay [5], 97.8% (active); in assay [6] it was 98.7% (active).

Regarding `CC(C)=CCC/C(C)=N\N=C(N)N`, the growth inhibition is 5.35% in assay [1]; -8.65% in assay [2]; -13.2% in assay [3]; -20.5% in assay [4]; -2.8% in assay [5]; -15.6% in assay [6].

As for `C#[C][Sn]([CH2]CCC)([CH2]CCC)[CH2]CCC`, the growth inhibition in assay [1] was 99% (active); in assay [2], 99.5% (active); in assay [3] it was 99.2% (active); in assay [4] it was 99.1% (active); in assay [5], 99.3% (active); in assay [6], 99.2% (active).

`N#CN`: the growth inhibition is -9.55% in assay [1]; -17.2% in assay [2]; 22.1% in assay [3]; -16.1% in assay [4]; -13.2% in assay [5]; -5.8% in assay [6].

On to `Cc1ccc(C)c(OP(=O)(Oc2cc(C)ccc2C)Oc2cc(C)ccc2C)c1`, for which the growth inhibition in assay [1] is -29.8%; in assay [2], -42.5%; in assay [3], -15.6%; in assay [4] it was 8.85%; in assay [5] it was -18%; in assay [6], -36.9%.

`NC(Cc1ccccc1)c1cccc2c1CCCC2` (stereo not given): the growth inhibition was 7.35% in assay [1]; -7.3% in assay [2]; -2.55% in assay [3]; -21.8% in assay [4]; 24.4% in assay [5]; 40.5% in assay [6].

`CCOC(=O)C[S][Sn]([Cl])([Cl])[S]CC(=O)OCC`: the growth inhibition in assay [1] is 0.6%; in assay [2], -1.15%; in assay [3], -3.65%; in assay [4], -32%; in assay [5], -5.2%; in assay [6], -18.1%.

For the compound `COc1ccc2c(c1)CC1N(C)CCC13CCCCC23` (stereo not given), the growth inhibition in assay [1] was 41.8%; in assay [2], 19.5%; in assay [3] it was -1.2%; in assay [4], 2.1%; in assay [5], -11.4%; in assay [6] it was -70.4%.

For `CN1C2CCC1CC(OC(=O)/C=C\c1ccccc1)C2` (stereo not given), the growth inhibition in assay [1] was 29%; in assay [2] it was -7.7%; in assay [3], -5.45%; in assay [4], 1.95%; in assay [5] it was 8.45%; in assay [6] it was 9.6%.

For the compound `CCC[P+](CCC)(CCC)CCCCCCCCCC[P+](CCC)(CCC)CCC`, the growth inhibition in assay [1] was -2.65%; in assay [2], -13%; in assay [3], 2.05%; in assay [4], -21.2%; in assay [5], -1.15%; in assay [6], -0.5%.

As to `Oc1ccccc1C=NCCN=Cc1ccccc1O.[Zn+2]`, the growth inhibition in assay [1] is -29.2%; in assay [2], -2.2%; in assay [3], -25.1%; in assay [4] it was -53.8%; in assay [5], -7.8%; in assay [6], -17.9%.

Turning to `O=C1c2ccccc2C2(O)C3C=CCCN3CN12` (stereo not given), the growth inhibition was 2.65% in assay [1]; 9.1% in assay [2]; -1.25% in assay [3]; 4.15% in assay [4]; -4.05% in assay [5]; -6.75% in assay [6].

As for `C=CC[As+](c1cccc2ccccc12)(c1cccc2ccccc12)c1cccc2ccccc12`, the growth inhibition in assay [1] is -61.5%; in assay [2], -14.1%; in assay [3], -15.1%; in assay [4], -33.4%; in assay [5], 5.15%; in assay [6] it was -11.5%.

On to `Cc1ccc(NC(=O)/C=C/c2ccc([N+](=O)[O-])cc2)cc1S(=O)(=O)F`, for which the growth inhibition in assay [1] was -2.05%; in assay [2], 27.9%; in assay [3], 30%; in assay [4], -5.6%; in assay [5] it was 45%; in assay [6] it was 15.2%.

With `CN/N=C(/CCN1CCCC1)CC(c1ccccc1)c1c(O)c2ccccc2oc1=O` (stereo not given), the growth inhibition in assay [1] was 35.5%; in assay [2] it was 9%; in assay [3], 29.6%; in assay [4], 35.2%; in assay [5], 31.5%; in assay [6], 37.4%.

Regarding `CCC1CC[N-]CC1.CCC1CC[N-]CC1.CCC1CC[N-]CC1.CCC1CC[N-]CC1.N#C[S-].N#C[S-].[Co]`, the growth inhibition in assay [1] was 23.1%; in assay [2] it was 16.9%; in assay [3], 34%; in assay [4], 15.3%; in assay [5], 26.8%; in assay [6], 24.8%.

`Oc1ccccc1/C=N/Sc1ccccc1.Oc1ccccc1/C=N/Sc1ccccc1.[Ni+2]`: the growth inhibition is 3.2% in assay [1]; -0.85% in assay [2]; 30.6% in assay [3]; -6.6% in assay [4]; 12.7% in assay [5]; 36% in assay [6].

For `C/C=C/CC1(CC)C(=O)NC(=S)NC1=O`, the growth inhibition was 3.8% in assay [1]; 7% in assay [2]; 7.15% in assay [3]; 9% in assay [4]; 2.35% in assay [5]; 13.6% in assay [6].

Consider `O=C(Nc1ccc(S(=O)(=O)F)cc1)/C(=C\c1ccc([N+](=O)[O-])cc1)c1cccc(Cl)c1`, for which the growth inhibition in assay [1] is 12.4%; in assay [2], 4.3%; in assay [3] it was -18.2%; in assay [4] it was 31.4%; in assay [5] it was -0.7%; in assay [6] it was 11.1%.
